The record followed here is PubChem BioAssay AID1347076 (National Center for Advancing Translational Sciences (NCATS), 2019).

The structures appear in SMILES notation. Among all 400,000 compounds or so, about 13,000 (3.2%) were called active. About 18% were inconclusive and are not listed. The call rests on the fitted dose curve; in most records, active means well fitted cell-killing curve with a large enough effect; inconclusive means small, poorly fitted or top-dose-only effect, or effect the other way; inactive means flat fitted curve, though single readings scatter. The entries come from a sample that favours actives as a whole.
On the % scale 0 is the no-effect control and ±100 the full control effect; potency means the concentration at half of the fitted maximal effect.

The experiment can be described thus: qHTS assay for MDR1-selective chemotherapeutics: Primary screen using the drug-selected MDR subline cells KB-V1. Further: nearly all actives have a fitted effect of over 60% in size. To be noted: KB-V1 MDR cells viability, CellTiter-Glo, 72 h; series mostly up to 46.1 µM; activity change, negative = cytotoxicity: at the top concentration. The procedure, abridged: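 KB-V1, DMEM (no phenol red) + 10% FBS; cpd pin-transferred, titration series; 72 h, 37 degrees C; CellTiter-Glo, luminescence. Data normalized, curve-fit.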
For the compound `CCc1ccc(NC(=O)Cn2nc(C)c([N+](=O)[O-])c2C)cc1`, the “activity change, negative = cytotoxicity” value was 3% (inactive).

For the compound `Cc1onc(-c2ccc(F)cc2F)c1C(=O)Nc1cccc(C(F)(F)F)c1`, the “activity change, negative = cytotoxicity” value is -23.5% (inactive).

`CC(O)(c1cccc(F)c1)c1nc(-c2ccc3c(c2)OCO3)cs1` (configuration not stated): the “activity change, negative = cytotoxicity” value was 3.39% (inactive).

On to `C[C@@H]1CN([C@@H](C)CO)S(=O)(=O)c2ccc(-c3ccc(C(=O)N(C)C)cc3)cc2O[C@@H]1CN(C)Cc1ccccc1C(=O)O`, for which the “activity change, negative = cytotoxicity” value was 15.8% (inactive).

Turning to `CCN(CC)C(=O)CSc1nc2ccccc2o1`, the “activity change, negative = cytotoxicity” value is 6.7% (inactive).

As to `COc1ccc(S(=O)(=O)NC(=O)C2(C)CCN2C(=O)c2ccccc2CCc2ccccc2)cc1` (configuration not stated), the “activity change, negative = cytotoxicity” value is -9.62% (inactive).

Take `O=C(CNC(=O)N1CC(=O)Nc2ccccc21)Nc1ccc(Br)cc1F`: the “activity change, negative = cytotoxicity” value is 10.8% (inactive).

On to `CCOc1ccc(Cl)cc1-c1cc(C(=O)NCc2cccs2)[nH]n1`, for which the “activity change, negative = cytotoxicity” value is -10.2% (inactive).

For `COC(=O)Cc1ccc(OC2(C)CCN(Cc3ccc4c(c3)OCCO4)C2)cc1` (configuration not stated), the “activity change, negative = cytotoxicity” value is 0.961% (inactive).

Take `CC(C)CCNC(=O)CN(C(=O)Cn1nnc(-c2ccc(F)cc2)n1)C1CCCC1`: the Potency is 10.3 µM (active).

As to `O=C1NC(c2cccc(Cl)c2)Nc2ccccc21` (configuration not stated), the Potency is 8.2 µM (active).

For the compound `CC(=NCc1ccco1)c1c(C(F)(F)F)[nH]n(-c2nc3ccccc3s2)c1=O`, the Potency was 9.2 µM (active).

Consider `COc1ccccc1C(=O)NC(=S)Nc1ccc(N2CCOCC2)cc1`, for which the “activity change, negative = cytotoxicity” value was -7.19% (inactive).

Turning to `COc1ccc(CNC(=O)Cc2ccc(-c3ccccc3)cc2)cc1OC`, the Potency is 7.31 µM (active).

Regarding `Cc1cc(C(=O)OCC(=O)NCc2ccco2)c(C)n1-c1ccccc1`, the Potency is 2.59 µM (active).

Turning to `COc1cccc(-c2noc(C3CCCN(C(=O)c4ccc(F)cc4)C3)n2)c1` (configuration not stated), the “activity change, negative = cytotoxicity” value was 0% (inactive).

For the compound `COc1ccc2c(c1)CCc1cn3ncc(C#N)c3nc1-2`, the Potency was 1.3 µM (active).

Regarding `Cc1cccc(CC(=O)Nc2c3c(nn2-c2cccc(Cl)c2)CS(=O)C3)c1` (configuration not stated), the Potency is 20.6 µM (active).

For the compound `CSCCC(NC(=O)COc1ccccc1)C(=O)N(C)CC(=O)Nc1ccc(C)cc1` (configuration not stated), the Potency is 16.4 µM (active).

As for `CC(C)(C)c1ccc(C(=O)C[N+]2(C)CCCc3ccccc32)cc1` (configuration not stated), the “activity change, negative = cytotoxicity” value is 0.231% (inactive).

Take `CCCCn1nnnc1C(c1cccc(OC)c1OC)N1CCN(C/C=C/c2ccccc2)CC1` (configuration not stated): the “activity change, negative = cytotoxicity” value was 14.1% (inactive).

Regarding `Cc1cccc(N(CC(O)CN(C)C)S(=O)(=O)c2ccccc2)c1` (configuration not stated), the “activity change, negative = cytotoxicity” value was -14.7% (inactive).

On to `O=C(COC(=O)c1ccccc1Br)Nc1nnc(-c2ccccc2)o1`, for which the “activity change, negative = cytotoxicity” value was -26.5% (inactive).

`CCOC(=O)c1nn(-c2cccc(C)c2)cc1C(=O)c1ccccc1`: the Potency is 14.6 µM (active).

Take `Cc1ccccc1S(=O)(=O)NC(=O)C1(C)CCN1C(=O)Cc1ccc(Cl)cc1Cl` (configuration not stated): the “activity change, negative = cytotoxicity” value was 4.1% (inactive).

In the case of `O=[N+]([O-])c1ccc(N2CCSCC2)cc1O`, the “activity change, negative = cytotoxicity” value is 0% (inactive).

With `Nc1nc2c(ncn2[C@@H]2O[C@H](CNCc3ccc(OCCCN4CCOCC4)cc3)[C@@H](O)[C@H]2O)c(=O)[nH]1`, the “activity change, negative = cytotoxicity” value was 6.4% (inactive).

For `OC(c1cc(Cl)cc(Cl)c1)c1ncc(-c2ccccc2C(F)(F)F)[nH]1` (configuration not stated), the “activity change, negative = cytotoxicity” value was 0% (inactive).

Take `Cn1c(=O)n(CCc2ccccc2)c(=O)c2c1nc1n2CCCN1c1ccccc1`: the “activity change, negative = cytotoxicity” value was 8.2% (inactive).

Consider `ClC/C=C/C[n+]1ccccc1Cl`, for which the “activity change, negative = cytotoxicity” value is -11.5% (inactive).

On to `Cc1ccccc1NC(=O)Cn1c(=O)n(CC2CCC(C(=O)NCCc3ccccc3)CC2)c(=O)c2ccccc21` (configuration not stated), for which the “activity change, negative = cytotoxicity” value is -5.31% (inactive).

In the case of `CCCNC(=O)CSc1nc(Cc2ccccc2)nc2ccccc12`, the “activity change, negative = cytotoxicity” value was -19.6% (inactive).

With `CC(=O)c1ccc(NC(=O)c2sc3nc4n(c(=O)c3c2C)CCCCC4)cc1`, the Potency was 18.4 µM (active).

`COc1ccc(-n2c(-c3ccc(Cl)cc3)n[nH]c2=S)c(OC)c1`: the “activity change, negative = cytotoxicity” value is 4.94% (inactive).

In the case of `OCCc1ccc(NCCc2ccco2)cc1`, the “activity change, negative = cytotoxicity” value is 20.5% (inactive).

On to `CC(=O)c1ccc(NC(=O)c2ccc3c(Cl)c4c(nc3c2)CCCC4)cc1`, for which the Potency was 16.4 µM (active).

On to `CCc1ccc2c(c1)NC(=O)C2(C)Cc1ccc(OC(F)(F)F)cc1` (configuration not stated), for which the “activity change, negative = cytotoxicity” value is -4.96% (inactive).

Take `COc1cc(-c2noc(C3CCCN(S(=O)(=O)c4cccc(Cl)c4)C3)n2)cc(OC)c1OC` (configuration not stated): the “activity change, negative = cytotoxicity” value is -13.3% (inactive).

On to `Cc1cc(C(=O)OCC(=O)N2C(C)CCCC2C)c2ccccc2n1` (configuration not stated), for which the “activity change, negative = cytotoxicity” value is -17.1% (inactive).

As to `CC1CC(C)CN(C(=O)CSc2nnc(CSc3ncccn3)n2C)C1` (configuration not stated), the “activity change, negative = cytotoxicity” value was 1.6% (inactive).

On to `Cc1nn(CC(=O)Nc2ccc(N(C)C)cc2)c(C)c1[N+](=O)[O-]`, for which the “activity change, negative = cytotoxicity” value is -5% (inactive).

As to `CC1CC(=O)Nc2ccccc2N1S(=O)(=O)c1cccs1` (configuration not stated), the “activity change, negative = cytotoxicity” value was -8.08% (inactive).

As for `C=CCN(CC=C)S(=O)(=O)c1ccc(C(=O)Nc2nc3c(s2)CCc2ccccc2-3)cc1`, the “activity change, negative = cytotoxicity” value is -28.4% (inactive).

For the compound `COc1ccccc1CNC(=O)C1CCN(c2nc3ccccc3o2)CC1`, the “activity change, negative = cytotoxicity” value is -16.6% (inactive).

For the compound `CNC(=O)c1sc(NCc2ccccc2OC)nc1C`, the “activity change, negative = cytotoxicity” value is -22.9% (inactive).

As to `O=[N+]([O-])c1ccc(CN2CC(N3CCC(c4ccccc4)CC3)CS2(=O)=O)cc1` (configuration not stated), the “activity change, negative = cytotoxicity” value is -9.02% (inactive).

For `CCc1ccc2oc(-c3ccc(C)c(NC(=O)/C=C/c4ccco4)c3)nc2c1`, the “activity change, negative = cytotoxicity” value was 22.1% (inactive).

As to `CC(=O)Nc1ccc2nc(NC(=O)CS(=O)(=O)c3ccc(F)cc3)sc2c1`, the “activity change, negative = cytotoxicity” value was -2.91% (inactive).

In the case of `Cc1ccccc1S(=O)(=O)NC(=O)C1(C)CCN1C(=O)C1(c2ccccc2)CCCC1` (configuration not stated), the “activity change, negative = cytotoxicity” value is 3.11% (inactive).

With `O=C(CCn1c(=O)c2ccccc2n(Cc2ccc(Cl)cc2)c1=O)NCc1ccc2c(c1)OCO2`, the “activity change, negative = cytotoxicity” value was -6.5% (inactive).

For `CC(=O)c1nn(-c2ccc(C)cc2)cc1C(=O)c1cccc(Br)c1`, the “activity change, negative = cytotoxicity” value was 3.34% (inactive).

For the compound `COc1cc(C)c(C)cc1S(=O)(=O)N1CCCc2ccccc21`, the “activity change, negative = cytotoxicity” value was -18.2% (inactive).
